ChEMBL document CHEMBL1961873, “Compounds: GSK PKIS; Assays: Nanosyn kinase panel” (2012)

Key:
[1] = molecular target: Serine/threonine-protein kinase MRCK alpha (Homo sapiens) (UniProt Q5VT25); conditions: at 0.1 µM
[2] = molecular target: Serine/threonine-protein kinase MRCK alpha (Homo sapiens) (UniProt Q5VT25); conditions: at 1 µM
[3] = molecular target: Serine/threonine-protein kinase MRCK beta (Homo sapiens) (UniProt Q9Y5S2); conditions: at 0.1 µM
[4] = molecular target: Serine/threonine-protein kinase MRCK beta (Homo sapiens) (UniProt Q9Y5S2); conditions: at 1 µM
[5] = molecular target: Ribosomal protein S6 kinase alpha-5 (Homo sapiens) (UniProt O75582); conditions: at 0.1 µM
Sequence of Ribosomal protein S6 kinase alpha-5 (Homo sapiens) (O75582 whole entry, looked up): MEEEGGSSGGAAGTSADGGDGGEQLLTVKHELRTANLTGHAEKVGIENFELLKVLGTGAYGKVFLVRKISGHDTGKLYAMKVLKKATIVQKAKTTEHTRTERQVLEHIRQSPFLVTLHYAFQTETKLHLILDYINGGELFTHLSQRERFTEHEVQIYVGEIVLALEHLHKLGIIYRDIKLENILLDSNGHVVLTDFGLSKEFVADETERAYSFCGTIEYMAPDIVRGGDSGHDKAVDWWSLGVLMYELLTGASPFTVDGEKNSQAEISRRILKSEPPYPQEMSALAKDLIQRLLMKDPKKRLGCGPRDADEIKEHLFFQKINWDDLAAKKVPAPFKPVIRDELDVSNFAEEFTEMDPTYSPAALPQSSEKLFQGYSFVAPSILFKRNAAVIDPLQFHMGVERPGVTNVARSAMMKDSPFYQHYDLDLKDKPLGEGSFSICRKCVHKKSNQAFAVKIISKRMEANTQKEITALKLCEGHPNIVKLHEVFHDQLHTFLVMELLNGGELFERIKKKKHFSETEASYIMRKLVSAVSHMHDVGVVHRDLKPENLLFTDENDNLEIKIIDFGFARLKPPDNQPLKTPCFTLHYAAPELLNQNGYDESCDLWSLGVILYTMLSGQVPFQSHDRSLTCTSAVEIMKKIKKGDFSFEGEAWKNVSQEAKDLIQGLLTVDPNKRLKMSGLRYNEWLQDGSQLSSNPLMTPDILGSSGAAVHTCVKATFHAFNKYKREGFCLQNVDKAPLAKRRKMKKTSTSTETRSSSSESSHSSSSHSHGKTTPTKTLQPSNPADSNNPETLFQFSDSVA

[6] = molecular target: Ribosomal protein S6 kinase alpha-5 (Homo sapiens) (UniProt O75582); conditions: at 1 µM
[7] = molecular target: Ribosomal protein S6 kinase alpha-4 (Homo sapiens) (UniProt O75676); conditions: at 0.1 µM
Sequence of Ribosomal protein S6 kinase alpha-4 (Homo sapiens) (O75676 whole entry, looked up): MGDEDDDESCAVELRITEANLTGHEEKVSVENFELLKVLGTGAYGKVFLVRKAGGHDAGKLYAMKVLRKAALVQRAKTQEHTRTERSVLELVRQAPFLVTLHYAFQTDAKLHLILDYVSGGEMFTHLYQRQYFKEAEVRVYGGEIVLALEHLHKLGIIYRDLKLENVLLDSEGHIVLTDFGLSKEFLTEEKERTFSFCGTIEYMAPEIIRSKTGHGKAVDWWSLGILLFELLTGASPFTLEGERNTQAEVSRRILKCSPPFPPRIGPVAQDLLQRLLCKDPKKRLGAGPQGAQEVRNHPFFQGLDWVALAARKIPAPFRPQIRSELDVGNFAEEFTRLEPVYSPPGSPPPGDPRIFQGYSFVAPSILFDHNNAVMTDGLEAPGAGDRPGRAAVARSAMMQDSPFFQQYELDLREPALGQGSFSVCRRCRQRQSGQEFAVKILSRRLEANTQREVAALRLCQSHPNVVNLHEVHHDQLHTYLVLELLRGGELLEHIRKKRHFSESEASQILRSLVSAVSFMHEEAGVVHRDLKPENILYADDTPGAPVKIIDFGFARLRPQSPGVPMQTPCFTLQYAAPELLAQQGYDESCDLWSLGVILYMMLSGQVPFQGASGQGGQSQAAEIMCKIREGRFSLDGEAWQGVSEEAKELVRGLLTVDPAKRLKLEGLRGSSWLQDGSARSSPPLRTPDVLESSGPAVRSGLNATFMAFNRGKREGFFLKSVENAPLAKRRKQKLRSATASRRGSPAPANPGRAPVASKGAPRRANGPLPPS

[8] = molecular target: Ribosomal protein S6 kinase alpha-4 (Homo sapiens) (UniProt O75676); conditions: at 1 µM
[9] = molecular target: Ribosomal protein S6 kinase beta-1 (Homo sapiens) (UniProt P23443); conditions: at 0.1 µM
Sequence of Ribosomal protein S6 kinase beta-1 (Homo sapiens) (P23443 whole entry, looked up): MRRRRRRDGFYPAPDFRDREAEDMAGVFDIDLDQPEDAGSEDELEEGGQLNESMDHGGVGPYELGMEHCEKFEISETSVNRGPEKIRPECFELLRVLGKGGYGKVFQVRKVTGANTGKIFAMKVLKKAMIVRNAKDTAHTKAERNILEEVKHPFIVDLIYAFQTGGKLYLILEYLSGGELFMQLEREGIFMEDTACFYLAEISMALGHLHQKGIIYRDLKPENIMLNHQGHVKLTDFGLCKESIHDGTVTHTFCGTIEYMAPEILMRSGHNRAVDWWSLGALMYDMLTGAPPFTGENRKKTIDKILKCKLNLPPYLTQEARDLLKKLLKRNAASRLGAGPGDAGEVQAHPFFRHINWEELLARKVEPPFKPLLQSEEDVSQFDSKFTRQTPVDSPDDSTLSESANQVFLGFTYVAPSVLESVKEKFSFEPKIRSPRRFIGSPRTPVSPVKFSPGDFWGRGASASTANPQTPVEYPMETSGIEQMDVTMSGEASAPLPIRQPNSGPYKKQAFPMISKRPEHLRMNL

[10] = molecular target: Ribosomal protein S6 kinase beta-1 (Homo sapiens) (UniProt P23443); conditions: at 1 µM

Sequence of Serine/threonine-protein kinase MRCK beta (Homo sapiens) (Q9Y5S2 whole entry): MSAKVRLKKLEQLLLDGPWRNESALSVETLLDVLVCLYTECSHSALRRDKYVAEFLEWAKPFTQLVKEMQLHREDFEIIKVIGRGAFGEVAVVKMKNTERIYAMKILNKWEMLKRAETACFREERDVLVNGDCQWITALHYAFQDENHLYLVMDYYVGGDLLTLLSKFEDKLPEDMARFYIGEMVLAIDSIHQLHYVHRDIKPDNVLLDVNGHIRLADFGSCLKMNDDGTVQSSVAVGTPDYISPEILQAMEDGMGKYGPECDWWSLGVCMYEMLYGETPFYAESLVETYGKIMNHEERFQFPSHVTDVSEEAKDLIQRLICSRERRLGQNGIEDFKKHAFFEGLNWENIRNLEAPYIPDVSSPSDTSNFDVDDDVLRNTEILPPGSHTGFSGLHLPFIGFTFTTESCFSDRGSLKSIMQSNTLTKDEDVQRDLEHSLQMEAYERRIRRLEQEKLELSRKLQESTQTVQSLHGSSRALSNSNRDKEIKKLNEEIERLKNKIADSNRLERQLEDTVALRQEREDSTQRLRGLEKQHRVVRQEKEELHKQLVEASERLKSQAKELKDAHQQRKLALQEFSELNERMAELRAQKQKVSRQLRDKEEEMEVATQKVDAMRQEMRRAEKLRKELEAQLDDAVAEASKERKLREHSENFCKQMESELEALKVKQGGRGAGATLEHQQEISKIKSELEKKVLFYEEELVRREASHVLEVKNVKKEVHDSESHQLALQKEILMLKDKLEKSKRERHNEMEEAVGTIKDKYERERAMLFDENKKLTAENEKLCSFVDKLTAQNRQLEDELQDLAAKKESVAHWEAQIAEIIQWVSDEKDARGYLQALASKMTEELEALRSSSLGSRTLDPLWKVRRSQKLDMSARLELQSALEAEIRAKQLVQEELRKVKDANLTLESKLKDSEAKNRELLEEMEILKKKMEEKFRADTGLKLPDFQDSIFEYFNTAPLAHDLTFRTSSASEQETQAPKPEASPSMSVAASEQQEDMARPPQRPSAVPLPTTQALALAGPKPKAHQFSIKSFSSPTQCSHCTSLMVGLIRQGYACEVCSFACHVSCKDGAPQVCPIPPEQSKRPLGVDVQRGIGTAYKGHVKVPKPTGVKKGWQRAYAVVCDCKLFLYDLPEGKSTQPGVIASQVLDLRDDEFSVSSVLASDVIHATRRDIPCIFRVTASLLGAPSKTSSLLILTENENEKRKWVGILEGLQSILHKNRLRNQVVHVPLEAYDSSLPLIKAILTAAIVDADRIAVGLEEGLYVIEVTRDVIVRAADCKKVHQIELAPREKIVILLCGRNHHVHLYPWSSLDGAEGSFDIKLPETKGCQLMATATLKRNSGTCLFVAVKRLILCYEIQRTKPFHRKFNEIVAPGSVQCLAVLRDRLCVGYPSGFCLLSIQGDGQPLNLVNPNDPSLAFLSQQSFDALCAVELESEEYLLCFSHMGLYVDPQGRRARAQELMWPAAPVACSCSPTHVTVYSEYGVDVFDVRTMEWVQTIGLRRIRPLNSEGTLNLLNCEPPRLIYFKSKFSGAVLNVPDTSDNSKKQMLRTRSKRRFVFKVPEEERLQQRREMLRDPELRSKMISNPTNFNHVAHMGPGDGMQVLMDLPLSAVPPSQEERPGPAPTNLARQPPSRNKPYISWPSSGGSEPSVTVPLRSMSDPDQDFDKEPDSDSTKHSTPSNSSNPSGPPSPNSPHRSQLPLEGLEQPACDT

Structure (SMILES)	inhibition [1] [%]	inhibition [2] [%]	inhibition [3] [%]	inhibition [4] [%]	inhibition [5] [%]	inhibition [6] [%]	inhibition [7] [%]	inhibition [8] [%]	inhibition [9] [%]	inhibition [10] [%]
COc1cc2ncn(-c3cc(OCc4ccccc4S(C)(=O)=O)c(C#N)s3)c2cc1OC	1.12	5.41	1.99	4.7	8.16	11	3.93	10	3.14	5.33
NS(=O)(=O)c1ccc(Nc2cc(-c3cccc(O)c3)n[nH]2)cc1	0.59	0.11	0.64	1.33	5.25	5.94	2.94	9.16	0.39	2.83
CCn1c(-c2nonc2N)nc2c(C#CC(C)(C)O)nc(OCCNC)cc21	1.79	6.63	-0.48	2.36	1.77	2.97	3.16	9.93	3.31	10.1
NC(=O)c1cccc(Nc2nccc(Nc3cccc(F)c3)n2)c1	1.84	0.87	0.04	1.43	1.48	0.2	0.68	1.21	0.38	1.99
CN(C)CCCn1c(-c2nonc2N)nc2cnccc21	1.89	16.4	4.34	22.6	8.29	28.7	3.18	13.9	2.39	13.2
Cc1ccc(C(=O)NC2CC2)cc1-c1ccc2[nH]ncc2c1	1.33	0.57	0.35	5.75	-4.06	-3.97	-1.94	-1.58	-1.62	-3.02
O=S(=O)(CCOCc1ccc(-c2ccc3ncnc(Nc4ccc(OCc5cccc(F)c5)c(Cl)c4)c3c2)o1)c1ccccc1	0.06	-0.21	0.42	1.18	0.65	0.85	-0.78	0.33	-1.35	-0.16
COC(=O)c1ccc2c(c1)C(=Cc1cc(Br)c(O)c(Br)c1)C(=O)N2	5.51	5.34	-0.51	-0.15	7.14	12.2	2.52	6.18	1.57	3.47
COc1cc(Nc2nccc(-c3cnn4ncccc34)n2)cc(OC)c1	0.39	3.14	1.06	3.3	1.61	7.26	2.85	15.7	1.87	6.59
COc1cc2ncnc(Nc3ccc(C)c(O)c3)c2cc1OC	0.29	0.79	1.59	0.25	5.09	4.76	4.36	2.32	3.34	2.36
COC(=O)c1cncc(/C=C/c2c(C)cc(O)cc2C)c1	-0.75	4.85	-0.09	0.48	3.93	4.33	2.57	3.67	1.37	1.04
[O-][S+]1CCN(Cc2ccc(-c3ccc4ncnc(Nc5ccc(OCc6ccccc6)c(Cl)c5)c4c3)o2)CC1	-2.24	-0.57	0.47	-0.33	1.47	1.03	-0.52	0.11	-1.26	-0.16
FC(F)(F)c1ccc(-c2nn3ncccc3c2-c2ccnc(Nc3ccc4c(c3)OCCO4)n2)cc1	7.63	5.17	6.18	4.64	3.36	4.3	5.05	6.41	1.5	2.06
NS(=O)(=O)c1cccc(Nc2cc(-c3ccc(F)cc3)n[nH]2)c1	-0.33	4.84	-0.58	2.02	9.72	11.4	3.37	5.59	1.79	3.12
CS(=O)(=O)Nc1cccc(-c2ccc3c(NC(=O)C4CC4)n[nH]c3c2)c1	1.58	2.47	0.84	1.32	1.49	1.04	0.62	2.85	1.15	1.9
Cc1nc(-c2ccccc2)n2nc(NCCCN3CCOCC3)ncc12	6.14	2.64	0.51	0.04	0.53	1.08	2.47	3.6	1.34	2.24
CN1CCN(C(=O)c2ccc(NC(=O)Nc3ccc(N(C)c4ccnc(Nc5ccc(CS(C)(=O)=O)cc5)n4)cc3)cc2)CC1	5.17	7.71	-0.06	3.61	1.16	3.3	2.61	13.8	1.43	5.8
